Data reported in PubChem BioAssay (NCATS).
Results filed as inconclusive are left out. Calls of active or inactive are those of the source. Unless noted, calls follow the shape of the dose curve; as a rule, active = well fitted curve in either direction with a large enough effect (not every such curve was filed as active); inconclusive = small, poorly fitted or top-dose-only effect, or another doubt; inactive = flat fitted curve, though single readings scatter.

How the values were obtained:
[1] = target: Lysosomal acid glucosylceramidase (Homo sapiens) (UniProt P04062); experiment: Glucocerebrosidase-p2 (AID 348; in the data active = potency below about 10 µM; also: potency is read from the fitted curve at half-maximal effect); details: purified GBA, blue fluorogenic substrate, 40 min
Sequence of Lysosomal acid glucosylceramidase (Homo sapiens) (P04062 whole entry, looked up): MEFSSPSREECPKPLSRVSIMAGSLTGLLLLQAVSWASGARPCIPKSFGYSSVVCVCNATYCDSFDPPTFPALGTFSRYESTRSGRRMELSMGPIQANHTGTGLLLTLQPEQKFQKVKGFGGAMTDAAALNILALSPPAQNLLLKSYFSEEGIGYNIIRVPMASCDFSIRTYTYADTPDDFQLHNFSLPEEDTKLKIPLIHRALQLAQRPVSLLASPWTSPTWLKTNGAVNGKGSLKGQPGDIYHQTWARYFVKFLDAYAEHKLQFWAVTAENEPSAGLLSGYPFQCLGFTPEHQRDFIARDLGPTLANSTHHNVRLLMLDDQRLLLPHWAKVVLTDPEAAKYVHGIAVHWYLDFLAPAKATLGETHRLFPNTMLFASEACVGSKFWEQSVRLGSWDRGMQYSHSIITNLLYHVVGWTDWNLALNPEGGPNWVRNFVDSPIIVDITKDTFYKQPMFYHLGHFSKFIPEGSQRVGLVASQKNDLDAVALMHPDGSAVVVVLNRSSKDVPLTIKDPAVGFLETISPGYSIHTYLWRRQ
Summary of the method: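 Normal human glucocerebrosidase (0.2 nM) with blue fluorogenic substrate (80 uM final) in citrate/phosphate pH 5.9 with 10mM sodium taurocholate, 0.01% tween-20; 40 min RT, NaOH/glycine stop; fluorescence Ex 365/Em 440; AC50 from a titration from 0.6 nM upwards.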

[2] = AP1 Signaling Pathway (AID 357); details: ME-180 AP-1-bla reporter, EGF-induced, beta-lactamase ratio, 5 h; at 7.69 µM (top of the series) unless noted;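 also: ME-180 reporter cells stimulated with EGF at its EC50 level; % is scaled to controls: 0 for no effect and ±100 for the full control effect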
Summary of the method: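 Titration-series screen for positive or negative modulators of EC50 EGF-induced signaling in ME-180 cells carrying an AP-1-driven beta-lactamase reporter. After 5 hours at 37 degrees Celsius, CCF4 460nm/530nm emission ratio gave %Activity; AC50 values derived.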

[3] = target: Cytochrome P450 1A2 (Homo sapiens) (UniProt P05177); experiment: p450-cyp1a2 (AID 410; calls by dose curve; also: potency is read from the fitted curve at half-maximal effect;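 as to activity change, negative = inhibition: -100% = full effect of reference inhibitor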); details: recombinant CYP1A2, luciferin-ME demethylation, luminescence; series mostly up to 11.4 µM
Sequence of Cytochrome P450 1A2 (Homo sapiens) (P05177 whole entry, looked up): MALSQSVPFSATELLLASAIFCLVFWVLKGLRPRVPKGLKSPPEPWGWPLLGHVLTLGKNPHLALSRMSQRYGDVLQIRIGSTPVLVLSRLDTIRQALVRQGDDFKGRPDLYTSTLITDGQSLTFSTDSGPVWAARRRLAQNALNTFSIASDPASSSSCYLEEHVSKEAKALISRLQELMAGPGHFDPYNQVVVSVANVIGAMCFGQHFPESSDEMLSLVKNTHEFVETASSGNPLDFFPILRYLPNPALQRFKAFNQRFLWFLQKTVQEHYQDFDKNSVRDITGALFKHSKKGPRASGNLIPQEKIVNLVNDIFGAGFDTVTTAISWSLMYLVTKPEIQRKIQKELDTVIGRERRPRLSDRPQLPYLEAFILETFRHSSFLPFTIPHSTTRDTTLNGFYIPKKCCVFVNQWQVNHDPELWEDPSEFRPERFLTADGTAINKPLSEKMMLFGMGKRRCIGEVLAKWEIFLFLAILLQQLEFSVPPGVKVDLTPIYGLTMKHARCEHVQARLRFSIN
Summary of the method: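 O-Demethylation of luciferin 6' methyl ether by human CYP1A2 is monitored as luciferase luminescence. Substrate sits at Km (100uM); enzyme is 20nM. Values are scaled to 57 uM furafylline as maximal inhibition.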

[4] = NFAT Signaling Pathway (AID 444); details: Jurkat NFAT-bla M1, carbachol, beta-lactamase ratio, 5 h; at 7.69 µM (top of the series) unless noted;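 also: carbachol stimulus at about its EC50 of 1 µM final; % is scaled to controls: 0 for no effect and ±100 for the full control effect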
Summary of the method: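 Read-out: CCF4 FRET ratio (460 nm/530 nm) after 1 h RT dye loading, used for %activity and AC50 from titration series. Cells: Jurkat NFAT-β-lactamase/M1 line, treated with compound plus 1 uM carbachol for 5 h, 37 °C.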

[5] = Stat Signaling Pathway (AID 446); details: ME-180 SIE beta-lactamase reporter, IL-6 stimulated, 5 h; at 7.69 µM (top of the series) unless noted;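 also: ME-180 cervical cancer cells given 40 pM IL-6 alongside compound; SIE-controlled beta-lactamase reporter measured as 460/530 nm FRET emission ratio; % is scaled to controls: 0 for no effect and ±100 for the full control effect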
Summary of the method: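 Emission at 460 and 530 nm (excitation 405 nm) reports SIE-controlled beta-lactamase in ME-180 cells. Cells received compound with 40 pM IL-6 for 5 hrs at 37 C; data scaled between 300 pM IL-6 and 125 nM JAK-inhibitor controls.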

[6] = target: Glucocorticoid receptor (Homo sapiens) (UniProt P04150); experiment: GR-GFP Redistribution (AID 450;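 active = compounds whose dose series gives a full or clear partial fitted curve of increased nuclear translocation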; also: potency is read from the fitted curve at half-maximal effect); details: U2OS GR-GFP nuclear translocation, laser cytometry, 2 h
Sequence of Glucocorticoid receptor (Homo sapiens) (P04150 whole entry, looked up, the tested form may be a part): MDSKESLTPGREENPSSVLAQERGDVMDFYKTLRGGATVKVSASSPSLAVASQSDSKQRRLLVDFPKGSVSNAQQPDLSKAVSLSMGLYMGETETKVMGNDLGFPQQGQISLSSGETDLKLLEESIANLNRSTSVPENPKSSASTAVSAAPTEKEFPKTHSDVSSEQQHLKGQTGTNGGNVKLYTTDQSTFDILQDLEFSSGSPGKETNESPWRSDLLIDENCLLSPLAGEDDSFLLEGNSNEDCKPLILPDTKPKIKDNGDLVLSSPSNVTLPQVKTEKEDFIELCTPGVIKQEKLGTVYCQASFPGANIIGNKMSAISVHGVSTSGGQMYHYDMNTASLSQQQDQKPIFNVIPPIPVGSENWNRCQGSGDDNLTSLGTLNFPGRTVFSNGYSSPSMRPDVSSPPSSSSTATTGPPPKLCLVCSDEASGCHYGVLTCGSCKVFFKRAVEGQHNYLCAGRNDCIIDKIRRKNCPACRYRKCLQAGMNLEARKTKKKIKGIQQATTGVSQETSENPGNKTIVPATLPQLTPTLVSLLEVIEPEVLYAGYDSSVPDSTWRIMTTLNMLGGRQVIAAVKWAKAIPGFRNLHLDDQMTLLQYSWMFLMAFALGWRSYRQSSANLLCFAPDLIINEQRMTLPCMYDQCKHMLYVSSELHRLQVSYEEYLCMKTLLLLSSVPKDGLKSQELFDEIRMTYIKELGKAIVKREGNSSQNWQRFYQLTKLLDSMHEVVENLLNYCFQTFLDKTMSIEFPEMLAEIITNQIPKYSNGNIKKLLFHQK

[7] = target: Glucocorticoid receptor (Homo sapiens) (UniProt P04150); experiment: GR-EFC Redistribution (AID 451; calls by dose curve; also: potency is read from the fitted curve at half-maximal effect); details: CHO-K1 GR-EFC translocation, beta-gal luminescence, 2 h
Summary of the method: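 Translocation of GR-ED fusion to nuclear EA restores b-gal, read by luminescence after 1 h room-temperature detection. Engineered CHO-K1 biosensor cells, 1,000/well, exposed 2 h at 37 C to titrations up to 46 uM final.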

[8] = target: Mitogen-activated protein kinase 10 (Mus musculus) (UniProt Q61831); experiment: JNK3 AlphaScreen Assay (AID 530); details: JNK3 lysate, c-Jun phosphorylation; series mostly up to 11.4 µM;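 also: kinase came from lysate of stimulated human HepG2 cells; signal reports phosphorylation of biotinylated GST-cJun 1-79 at Ser73 with 10 µM ATP; % is scaled to controls: 0 for no effect and ±100 for the full control effect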
Summary of the method: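 qHTS titrations with 15 min compound pre-incubation before adding ATP (10 uM final). Read-out: AlphaScreen of Ser73-phosphorylated biotin-GST-cJun using HepG2 lysate JNK3 activated by IL-1β and TNFα.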

[9] = target: 3',5'-cyclic-AMP phosphodiesterase 4B (Homo sapiens) (UniProt Q07343); experiment: qHTS Assay for Inhibitors of PDE-IV (AID 607; active = well fitted activation curve with a large enough effect in the main read-out, with a control signal flat, not every such curve was filed as active; also: % of control where 0% means no effect); details: HEK293 ACTOne CNG channel cells, membrane potential fluorescence; series mostly up to 22.9 µM
Sequence of 3',5'-cyclic-AMP phosphodiesterase 4B (Homo sapiens) (Q07343 whole entry, looked up): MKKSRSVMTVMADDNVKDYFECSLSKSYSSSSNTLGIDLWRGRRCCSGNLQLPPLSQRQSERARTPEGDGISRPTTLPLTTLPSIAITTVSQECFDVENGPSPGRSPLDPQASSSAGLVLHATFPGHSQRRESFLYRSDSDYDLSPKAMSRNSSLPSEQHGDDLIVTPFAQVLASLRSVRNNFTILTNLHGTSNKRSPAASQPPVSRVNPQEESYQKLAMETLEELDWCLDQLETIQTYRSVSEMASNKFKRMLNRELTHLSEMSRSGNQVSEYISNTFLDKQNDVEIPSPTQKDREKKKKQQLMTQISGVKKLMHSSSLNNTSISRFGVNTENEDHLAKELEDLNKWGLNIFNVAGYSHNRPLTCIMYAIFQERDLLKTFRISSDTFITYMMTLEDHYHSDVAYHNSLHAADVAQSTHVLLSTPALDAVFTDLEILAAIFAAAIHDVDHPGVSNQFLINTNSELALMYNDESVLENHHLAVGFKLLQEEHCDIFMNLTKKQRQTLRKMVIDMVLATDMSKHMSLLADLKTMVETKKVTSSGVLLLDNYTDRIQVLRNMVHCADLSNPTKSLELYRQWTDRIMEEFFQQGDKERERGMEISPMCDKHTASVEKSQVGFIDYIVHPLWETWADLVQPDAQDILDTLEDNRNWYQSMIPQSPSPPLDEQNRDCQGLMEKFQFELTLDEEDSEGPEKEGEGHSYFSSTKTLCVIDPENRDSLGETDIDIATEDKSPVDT
Summary of the method: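 The readout is membrane depolarisation from a cAMP-sensing CNG channel, detected with a potential dye at ex 535/em 590. Cells were HEK293-derived (endogenous PDE-IV) at 1000 cells/well, titrated up to 22.9 uM final.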

[10] = target: Cytochrome P450 3A4 (Homo sapiens) (UniProt P08684); experiment: qHTS Assay for Activators of Cytochrome P450 3A4 (AID 885; active = well fitted curve in the direction sought with a large enough effect; an effect the other way counts as inactive or inconclusive; also: nearly all actives have a fitted effect of over 65% in size); details: recombinant CYP3A4, Luciferin-PPXE luminescence, 60 min; series mostly up to 11.4 µM
Sequence of Cytochrome P450 3A4 (Homo sapiens) (P08684 whole entry, looked up): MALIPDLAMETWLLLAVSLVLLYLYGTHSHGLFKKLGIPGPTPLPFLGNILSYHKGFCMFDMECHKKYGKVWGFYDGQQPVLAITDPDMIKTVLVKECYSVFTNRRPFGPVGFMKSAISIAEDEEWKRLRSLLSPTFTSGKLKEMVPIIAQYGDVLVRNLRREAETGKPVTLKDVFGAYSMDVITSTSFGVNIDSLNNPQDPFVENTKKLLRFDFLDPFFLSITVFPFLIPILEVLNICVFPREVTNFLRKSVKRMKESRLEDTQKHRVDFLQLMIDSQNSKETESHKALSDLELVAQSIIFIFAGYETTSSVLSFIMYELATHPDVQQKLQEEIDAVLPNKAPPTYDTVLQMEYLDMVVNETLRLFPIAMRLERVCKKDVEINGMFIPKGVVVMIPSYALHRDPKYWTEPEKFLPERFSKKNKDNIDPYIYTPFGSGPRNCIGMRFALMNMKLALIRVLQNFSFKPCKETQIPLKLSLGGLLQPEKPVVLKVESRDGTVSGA
Summary of the method: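 Activators are scored by enhanced luminescence from CYP3A4 conversion of luciferin-PPXE (25uM, equal to KM) to luciferin, after 60 min at RT with an NADPH-regenerating system.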

[11] = target: Cytochrome P450 2D6 (Homo sapiens) (UniProt P10635); experiment: qHTS Assay for Inhibitors and Substrates of Cytochrome P450 2D6 (AID 891; active = well fitted curve in the direction sought with a large enough effect; an effect the other way counts as inactive or inconclusive; also: potency is read from the fitted curve at half-maximal effect; nearly all actives have a fitted effect of over 60% in size); details: recombinant CYP2D6, luciferin-ME EGE luminescence; series mostly up to 11.4 µM
Sequence of Cytochrome P450 2D6 (Homo sapiens) (P10635 whole entry, looked up): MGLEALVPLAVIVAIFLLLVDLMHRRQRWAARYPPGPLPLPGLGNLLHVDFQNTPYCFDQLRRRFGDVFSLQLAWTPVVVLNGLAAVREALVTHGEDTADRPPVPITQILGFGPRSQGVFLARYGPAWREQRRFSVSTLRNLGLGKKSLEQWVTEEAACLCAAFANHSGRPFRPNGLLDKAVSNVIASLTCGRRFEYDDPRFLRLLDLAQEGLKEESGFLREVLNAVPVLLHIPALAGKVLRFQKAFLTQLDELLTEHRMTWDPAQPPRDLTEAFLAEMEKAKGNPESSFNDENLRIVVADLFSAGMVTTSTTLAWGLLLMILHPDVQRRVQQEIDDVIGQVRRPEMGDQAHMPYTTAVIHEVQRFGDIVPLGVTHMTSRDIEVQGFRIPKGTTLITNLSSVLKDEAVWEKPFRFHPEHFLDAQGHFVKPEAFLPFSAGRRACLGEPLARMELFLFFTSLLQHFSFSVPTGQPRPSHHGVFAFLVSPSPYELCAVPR
Summary of the method: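 Luminescent read-out of luciferin formed by 5 nM human CYP2D6 demethylating 30 uM Luciferin-ME EGE (Km level) over 60 min at room temperature after NADPH regeneration addition. Data normalized to full inhibition by 1.43 uM quinidine.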

[12] = target: Cytochrome P450 2C19 (Homo sapiens) (UniProt P33261); experiment: qHTS Assay for Inhibitors and Substrates of Cytochrome P450 2C19 (AID 899; active = well fitted curve in the direction sought with a large enough effect; an effect the other way counts as inactive or inconclusive; also: potency is read from the fitted curve at half-maximal effect; nearly all actives have a fitted effect of over 60% in size); details: recombinant CYP2C19, luciferin-H EGE luminescence; series mostly up to 11.4 µM
Sequence of Cytochrome P450 2C19 (Homo sapiens) (P33261 whole entry, looked up): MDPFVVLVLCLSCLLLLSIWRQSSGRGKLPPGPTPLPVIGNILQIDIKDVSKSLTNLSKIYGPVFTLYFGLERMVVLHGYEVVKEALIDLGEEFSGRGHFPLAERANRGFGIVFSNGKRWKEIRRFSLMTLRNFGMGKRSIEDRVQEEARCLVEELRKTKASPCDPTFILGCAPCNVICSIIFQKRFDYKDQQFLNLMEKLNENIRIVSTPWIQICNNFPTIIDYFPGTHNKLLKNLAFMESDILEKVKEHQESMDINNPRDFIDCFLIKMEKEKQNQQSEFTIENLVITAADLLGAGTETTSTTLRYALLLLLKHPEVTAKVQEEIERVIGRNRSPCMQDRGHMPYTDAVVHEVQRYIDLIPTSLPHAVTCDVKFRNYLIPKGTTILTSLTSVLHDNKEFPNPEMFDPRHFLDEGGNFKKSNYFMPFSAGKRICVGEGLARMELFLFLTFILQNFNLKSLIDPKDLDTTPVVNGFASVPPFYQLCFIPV
Summary of the method: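 Reactions contain 5nM enzyme, 10uM Luciferin-H EGE (KM) and 50mM KPO4; compound preincubates 10 min at 37C, NADPH regeneration starts turnover for 60 min. Luminescence after detection reagent gives activity.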

[13] = qHTS Assay for Identification of Small Molecule Agonists for Hypoxia Response Element Signaling Pathway (AID 914; active = well fitted activation curve with a large enough effect in the signal ratio, with a control signal flat, not every such curve was filed as active; the % refers to the signal ratio; also: % of control where 0% means no effect); details: ME-180 (cervical carcinoma) HRE-bla reporter, beta-lactamase ratio, CoCl2, 17 h; activation: active compounds read high
Summary of the method: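 HRE-bla ME-180 cells with beta-lactamase reporter under hypoxia response element, compounds with EC50 CoCl2 for 17 hours at 37 C. CCF4 substrate, 460nm/530nm emission ratio gave %Activity; AC50 from titration series.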

CSC1(SC2=NCCN2)SC2(NCCN2)S1
active: Potency [3] 0.398 µM | Potency [11] 3.98 µM | Potency [12] 1.58 µM
inactive: Potency [1] > 11.4 µM | activity change, negative = inhibition [2] -0.329% | activity change, negative = inhibition [4] -0.372% | activity, negative = inhibition [5] 5.32% | Potency [6] > 46 µM | Potency [7] > 9.22 µM | Potency [8] | Potency [9] | Potency [10]

c1cc(CNCCN2CCNCC2)ccn1
inactive: Potency [1] > 11.4 µM | activity change, negative = inhibition [2] -6.63% | Potency [3] | activity change, negative = inhibition [4] 3.58% | activity, negative = inhibition [5] -1.72% | Potency [6] > 46 µM | Potency [7] > 9.22 µM | Potency [8] | Potency [9] | Potency [10]

CC(C)N1CCN(c2ccncc2S(=O)(=O)N2CCCCC2)CC1
inactive: Potency [1] > 11.4 µM | activity change, negative = inhibition [2] 0.726% | activity change, negative = inhibition [3] -17% [at 2.29 µM] | activity, negative = inhibition [5] -6.7% | Potency [6] > 46 µM | Potency [7] > 9.22 µM | Potency [8] | Potency [9] | Potency [10]
active: activity change, negative = inhibition [4] -81.6%

c1ccc(C2=NN[C@@H]3c4ccccc4-c4ccccc4N3C2)cc1
active: Potency [3] 0.2 µM
inactive: Potency [1] > 11.4 µM | activity change, negative = inhibition [2] -18.5% | activity change, negative = inhibition [4] -9.73% | activity, negative = inhibition [5] -6.54% | Potency [6] > 46 µM | Potency [7] > 9.22 µM | Potency [8] | Potency [9] | Potency [10]

NC(N)=N/N=C(/c1ccccc1)c1ccc(O)cc1O
active: Potency [3] 3.16 µM | Potency [11] 1.26 µM
inactive: Potency [1] > 11.4 µM | activity change, negative = inhibition [2] -6.42% | activity change, negative = inhibition [4] 5.67% | activity, negative = inhibition [5] 6.43% | Potency [6] > 46 µM | Potency [7] > 9.22 µM | Potency [8] | Potency [9] | Potency [10]

CCCCN1CSC(=S)N(Cc2ccccc2)C1
active: Potency [3] 3.98 µM | Potency [12] 1.26 µM
inactive: Potency [1] > 11.4 µM | activity change, negative = inhibition [2] 3.6% | activity change, negative = inhibition [4] -0.909% | activity, negative = inhibition [5] 2.92% | Potency [6] > 46 µM | Potency [7] > 9.22 µM | Potency [8] | Potency [9] | Potency [10]

Cc1ccc2nc(CC(=O)c3ccc4ccccc4c3)c(=O)[nH]c2c1
inactive: Potency [1] > 11.4 µM | activity change, negative = inhibition [2] 6.36% | activity change, negative = inhibition [4] -17.8% | activity, negative = inhibition [5] 12.1% | Potency [6] > 46 µM | Potency [7] > 9.22 µM | Potency [8] | Potency [9] | Potency [10]
active: Potency [3] 2 µM

O=C1/C(=C/c2cccnc2)SC(=S)N1Cc1ccco1
inactive: Potency [1] > 11.4 µM | activity change, negative = inhibition [2] 0.116% | activity change, negative = inhibition [4] -2.58% | activity, negative = inhibition [5] -9.72% | Potency [6] > 46 µM | Potency [7] > 9.22 µM | Potency [8] | Potency [9] | Potency [10]
active: Potency [3] 0.501 µM | Potency [12] 3.16 µM

O=C(NNS(=O)(=O)c1ccccc1)c1cccnc1
inactive: Potency [1] > 11.4 µM | activity change, negative = inhibition [2] 16.3% | activity change, negative = inhibition [3] 2.2% [at 2.29 µM] | activity change, negative = inhibition [4] 7.27% | activity, negative = inhibition [5] 2.24% | Potency [6] > 46 µM | Potency [7] > 9.22 µM | Potency [8] | Potency [9] | Potency [10]

Cc1cc(C(C)(C)C)c(OCCCN2CCOCC2)c(C(C)(C)C)c1
inactive: Potency [1] > 11.4 µM | activity change, negative = inhibition [2] 3.87% | activity change, negative = inhibition [3] -17.7% [at 2.29 µM] | activity change, negative = inhibition [4] -12.7% | activity, negative = inhibition [5] 0.456% | Potency [6] > 46 µM | Potency [7] > 9.22 µM | Potency [8] | Potency [9] | Potency [10] | activation [13] 1.57%
active: Potency [11] 2 µM

COc1cc2c3cc1Oc1c(OC)c(OC)cc4c1[C@@H](Cc1ccc(O)c(c1)Oc1ccc(cc1)C[C@@H]3N(C)CC2)CN(C)C4
inactive: Potency [1] > 11.4 µM | activity change, negative = inhibition [2] -11.4% | Potency [3] | activity change, negative = inhibition [4] -11.8% | activity, negative = inhibition [5] -1.76% | Potency [6] > 46 µM | Potency [7] > 9.22 µM | Potency [8] | Potency [9] | Potency [10]

COc1ccc(C=Nc2c(O)ccc3ccccc23)cc1OC
active: Potency [3] 0.251 µM
inactive: Potency [1] > 11.4 µM | activity change, negative = inhibition [2] -0.822% | activity change, negative = inhibition [4] 9.83% | activity, negative = inhibition [5] -1.67% | Potency [6] > 46 µM | Potency [7] > 9.22 µM | Potency [8] | Potency [9] | Potency [10]

O=C(O)c1cc(-c2ccncc2)nc2ccccc12
inactive: Potency [1] > 11.4 µM | activity change, negative = inhibition [2] 3.07% | Potency [3] | activity change, negative = inhibition [4] -5.13% | activity, negative = inhibition [5] -5.62% | Potency [6] > 46 µM | Potency [7] > 9.22 µM | Potency [8] | Potency [9] | Potency [10]

ON(CCc1ccccn1)Cc1ccccc1
inactive: Potency [1] > 11.4 µM | activity change, negative = inhibition [2] -1.79% | activity change, negative = inhibition [4] 10.2% | activity, negative = inhibition [5] -0.0119% | Potency [6] > 46 µM | Potency [7] > 9.22 µM | Potency [8] | Potency [9] | Potency [10]
active: Potency [3] 2.51 µM
